Assay outcomes from PubChem BioAssay.
GIRK2 act: GIRK2 channel activators by thallium flux; HEK293 GIRK2/NPY4 cells, thallium flux fluorescence; P48051; activation (% efficacy), % for hits at 37.5 µM; 34,000 tested, under 10 active;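 active = primary screen hit, no activity in plain HEK293 cells, and in GIRK2-only cells above 5% efficacy rising with concentration; inactive = the rest, including fluorescent compounds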;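 also: efficacy is normalized control-subtracted fluorescence 15 s after thallium addition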
Target sequence (P48051 whole entry, looked up): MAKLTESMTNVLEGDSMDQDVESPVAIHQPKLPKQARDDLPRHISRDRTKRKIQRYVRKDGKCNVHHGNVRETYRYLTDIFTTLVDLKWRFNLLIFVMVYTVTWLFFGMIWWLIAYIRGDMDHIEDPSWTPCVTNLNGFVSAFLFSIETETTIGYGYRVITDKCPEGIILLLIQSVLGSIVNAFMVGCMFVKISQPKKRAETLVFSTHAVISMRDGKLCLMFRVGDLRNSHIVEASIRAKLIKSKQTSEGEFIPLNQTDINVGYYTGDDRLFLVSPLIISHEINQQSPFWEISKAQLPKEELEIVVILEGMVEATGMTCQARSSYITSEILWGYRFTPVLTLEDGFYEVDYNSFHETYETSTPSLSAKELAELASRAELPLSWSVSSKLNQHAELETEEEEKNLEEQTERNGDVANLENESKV
GluA2 TARP mod: GluA2-stargazin AMPA receptor complex modulation; HEK293 GluA2+stargazin, membrane potential dye (FDSS), glutamate EC50; hits were called plate by plate, in both directions; AID 1259245; calls only at 30 µM; O88602+P19491; 40,000 compounds, 3.5% hits;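 active = any of four per-well response measures lying three or more SD from its plate-wide compound average, in either direction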
Starred values were filed as active, the others as inactive; i = inactive; nt = not tested or not shown; + = active, no number. The sample as a whole holds a higher share of hits than the screen did.

SMILES	GIRK2 act	GluA2 TARP mod
Cc1cc(NC(=O)CSc2nnc(N3CCN(C(=O)Cc4cccs4)CC3)s2)no1	i	+
Cc1ccc(Oc2ccc(N(C)C(=O)c3ccc(S(=O)(=O)N(C)C)cc3)cc2)nn1	i	i
COc1cc(/C=C/c2ccc3cccc(O)c3n2)cc(Cl)c1OC	nt	i
COc1ccc2sc(N(CCCN3CCOCC3)C(=O)c3ccno3)nc2c1	i	+
O=C(NCCc1ccsc1)C1(c2ccc(Cl)cc2)CCCC1	i	+
CCOC(=O)Cn1c(=O)c2c(nc3n(-c4cc(C)cc(C)c4)c(-c4ccccc4)cn23)n(C)c1=O	nt	i
O=C(/C=C/c1ccc2c(c1)OCO2)Nc1ccc2c(c1)N(C(=O)C1CC1)CC2	i	+
COc1ccc(CCNc2cc(C)nc3c(-c4ccccc4OC)c(C)nn23)cc1OC	i	i
CCn1nccc1C(=O)Nc1nnc(-c2ccc(OC)cc2OC)o1	i	+
COC(=O)c1scc(-c2ccccc2)c1S(=O)(=O)N1CCCC1	nt	i
OCc1nc2ccccc2n1Cc1c(F)cccc1Cl	nt	i
CC1CCN(S(=O)(=O)c2ccc(-c3nc(C#N)c(NCc4cccnc4)o3)cc2)CC1	i	i
COC(=O)c1cccc(NS(=O)(=O)c2ccc(F)cc2)c1C	nt	i
CCC(=O)Nc1ccc(N2CCCCC2=O)c(OC)c1	nt	+
COc1ccc(-n2nc3c(c2NC(=O)C(=O)NCc2ccco2)CS(=O)(=O)C3)cc1	i	+
COc1ccc(-n2nnc3c(N4CCN(C(=O)c5ccccc5SC)CC4)ncnc32)cc1	nt	+
CC(C)S(=O)(=O)c1ccc(C(=O)Nc2nc(-c3ccc(Cl)s3)cs2)cc1	nt	i
CC1CCN(CC(O)COCCOc2ccc(Cl)cc2)CC1 (stereo not drawn)	nt	+
NC(=S)CCN1C(=O)c2ccccc2C1=O	nt	i
COC(=O)c1scc(-c2ccccc2)c1S(=O)(=O)N1CC(=O)N(CCc2ccccc2)C(=O)C1	nt	i
COC(=O)/C=C1\S/C(=N/Nc2nc(C)cc(C)n2)N(c2ccccc2)C1=O	i	nt
O=C(Nc1cc(Cl)ccc1Cl)N1CCN(c2ccc3nncn3n2)CC1	i	i
Cc1cccc(C)c1OCC(O)Cn1c(C2CC2)nc2ccccc21 (stereo not drawn)	i	i
O=C(NCCOc1ccc(-c2ccc(F)cc2)nn1)c1cccc(Cl)c1	nt	i
COC(=O)c1c(NC(=O)c2ccno2)sc2c1CCN(Cc1ccccc1)C2	i	nt
SMILES	GIRK2 act	GluA2 TARP mod
COc1ccc(S(=O)(=O)CC(=O)Nc2cccc(Br)c2)cc1	i	+
Cc1cc(C)n(CCNC(=O)C2CN(C(=O)c3cc(C)on3)C2)n1	i	i
CCn1c(-n2nc(C)cc2C)nc2c1c(=O)n(CCOC)c(=O)n2C	nt	i
Cc1cc(=O)oc2cc(OCC3CCNCC3)ccc12	i	+
CN(C)CCNc1nc2c(c(=O)n(C)c(=O)n2C)n1CC(O)c1ccccc1 (stereo not drawn)	i	i
O=C(NCC(O)Cc1ccccc1)Nc1cccc(C(F)(F)F)c1 (stereo not drawn)	i	+
COc1ccc(Cl)cc1S(=O)(=O)NCC1(O)CCCC1	i	i
CCOc1cc(C)c(Cl)cc1S(=O)(=O)N1CCCCC1CC (stereo not drawn)	nt	+
COc1cc(OC)cc(C(=O)Oc2c(S(=O)(=O)c3ccccc3)c(C)nn2C(C)(C)C)c1	nt	i
CCCCn1c(SCc2nc(-c3cc(OC)cc(OC)c3)no2)nc2ccsc2c1=O	i	i
O=C(NCCOc1cccc(C(F)(F)F)c1)c1ccc(Cl)c([N+](=O)[O-])c1	i	i
CC(=O)Nc1ccc(NC(=O)CSc2ccc(S(=O)(=O)C(F)(F)F)cc2[N+](=O)[O-])cc1	nt	i
NC(=O)c1c(NC(=O)C2c3ccccc3Oc3ccccc32)sc2c1CCCCC2	nt	i
O=C(NCc1ccco1)N1CCOCC1	i	i
COc1ccc2nc(N(CCN3CCOCC3)C(=O)/C=C/c3cccc([N+](=O)[O-])c3)sc2c1	i	+
CC(C)(C)n1ncc2c(=O)n(NC(=O)c3cc(Br)ccc3Cl)cnc21	i	+
COc1c(C)cc(S(=O)(=O)NCC(O)(c2ccco2)C2CC2)cc1C (stereo not drawn)	i	i
O=C(Nc1nc2ccc(Cl)cc2s1)c1cc(=O)c(OCc2ccc(F)cc2)co1	i	i
COc1ccc(OC)c(COCC(O)CNC(C)C)c1 (stereo not drawn)	i	i
O=C(Nc1ccc2c(c1)OCCO2)C1CCN(c2cnc3ccccc3n2)CC1	i	i
O=c1ccc(-c2ccco2)nn1CCCNS(=O)(=O)c1ccc2c(c1)OCCO2	i	i
COc1ccc(N(Cc2ccccc2)S(=O)(=O)c2ccc3nncn3c2)cc1	i	i
O=C(NCC(O)(c1ccccc1)C(F)(F)F)c1ccc(Cl)c(Cl)c1 (stereo not drawn)	i	i
Cn1c(=O)c2c(NCCc3ccc(S(N)(=O)=O)cc3)ccnc2n(C)c1=O	i	+
COc1cccc(C(CNC(=O)C(=O)NCc2cccs2)N2CCOCC2)c1 (stereo not drawn)	i	i
SMILES	GIRK2 act	GluA2 TARP mod
O=C(NCC(O)(c1cccs1)C1CC1)NC1CCCCC1 (stereo not drawn)	i	+
CCCNS(=O)(=O)c1cc2c3c(c1)CCC(=O)N3CCC2	i	i
CSc1ccc(CC(=O)Nc2ccc([N+](=O)[O-])cc2)cc1	nt	+
COc1coc(C(=O)Nc2ccc(F)c(F)c2)cc1=O	i	+
Cc1cc(C)c2c(n1)nn1c(NCCc3ccccc3)cc(C)nc21	i	i
CSc1ccccc1NC(=O)Cn1c(-c2cnccn2)nc2ccccc21	i	+
Cc1cc(C)c2sc(NC(=O)/C=C\c3ccccc3)nc2n1	i	+
COc1ccc(Br)c(C(=O)NCC(O)c2sccc2C)c1 (stereo not drawn)	i	i
CSc1ncccc1C(=O)N1CCC(CNC(=O)/C=C/c2ccco2)CC1	i	i
CCOC(=O)c1ccc2c(c1)sc(=NC(=O)c1ccn(CC)n1)n2CCSC	i	nt
O=C(NCC1CCN(Cc2cccs2)CC1)c1ccccc1C(F)(F)F	i	nt
O=C(NCC1CCN(c2ncccn2)CC1)Nc1cccc(C(F)(F)F)c1	i	+
COc1ccc(CCC(=O)Nc2ccc(CC(=O)NC3CC3)cc2)cc1	i	i
COc1cccc2cc(-c3nnc(NC(=O)c4ccccc4)o3)oc12	nt	i
CC1C(=O)NCCN1C(=O)CCS(=O)(=O)c1ccccc1 (stereo not drawn)	i	nt
OC(COC1CCCC1)CN1CCN(c2cccc(C(F)(F)F)c2)CC1 (stereo not drawn)	nt	i
Cc1ccc2nc(N(CCN3CCOCC3)C(=O)/C=C/c3ccccc3)sc2c1	i	i
CS(=O)(=O)c1ccc(CC(=O)N2CCN(c3nc4ccccc4s3)CC2)cc1	nt	i
O=C(NCC1CCN(C(=O)c2cc3ccccc3o2)CC1)c1ccc2nsnc2c1	i	+
CN(C)S(=O)(=O)c1ccc(C(=O)Nc2ccc(OC(F)(F)F)cc2)o1	i	+
O=C(NCCc1cccs1)c1nnn(-c2ccccc2Cl)c1-c1ccncc1	i	+
